Bioassay records as filed in PubChem.
Rows were chosen to be rich in hits. Some 4% of all compounds tested hit in one or more screens of this group.
RecA splice inh: inhibitors of M. tuberculosis RecA intein splicing; cell-free RecA intein splicing, fluorescence; P9WHJ3; AID 2221; 0.75% of 290,000 active; inhibition, % (no concentration beside the values); in the data active = inhibition above about 30%
GDH-TPI inh: inhibits GDH-TPI coupling enzymes, artifact for Mtb FBA screen. 1.2% of 360,000 active. AID 588335. GDH-TPI coupled enzyme counterscreen, NADH absorbance. inhibition, % at 4.8 µM; in the data active = inhibition above about 30%
Mtb UGM inh: blocks M. tuberculosis UGM enzyme; P9WIQ1; purified UGM, fluorescence polarization probe displacement; inhibition, % at 10 µM; 0.06% of 320,000 active; in the data active = inhibition above about 10%, passing the limit was not always enough
Rv3671c protease: inhibitors of M. tuberculosis serine protease Rv3671c. AID 2606. inhibition, % at 5.96 µM. 0.048% of 320,000 active. P9WHR9; in the data active = inhibition above about 38%;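 also: extracellular domain of Rv3671c used as enzyme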
Mtb betalactam: beta-lactam sensitization of Mtb H37Rv. M. tuberculosis H37Rv growth with meropenem, percent inhibition. AID 434955. 0.27% of 330,000 active. inhibition, % at 25 µM; call rule not given here;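 also: growth measured after seven days incubation then overnight dye step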
Mtb FBA inh: Mtb fructose-bisphosphate aldolase inhibition | 2.3% of 360,000 active | purified M. tuberculosis FBA, fluorescence read-out | inhibition, % at 1 µM | P9WQA3; in the data active = inhibition above about 27%
Target sequence (P9WQA3 whole entry, looked up): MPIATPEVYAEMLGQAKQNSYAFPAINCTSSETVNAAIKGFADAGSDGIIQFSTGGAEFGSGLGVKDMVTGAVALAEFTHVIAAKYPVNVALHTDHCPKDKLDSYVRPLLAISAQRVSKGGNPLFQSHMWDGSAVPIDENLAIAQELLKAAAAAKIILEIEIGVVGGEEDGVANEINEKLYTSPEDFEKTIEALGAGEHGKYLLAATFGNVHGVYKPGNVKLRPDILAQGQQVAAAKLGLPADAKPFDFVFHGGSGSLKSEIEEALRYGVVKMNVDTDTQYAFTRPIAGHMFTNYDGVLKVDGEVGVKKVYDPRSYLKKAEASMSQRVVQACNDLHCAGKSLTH
Large screens that a line does not name were inactive.

Oc1ccccc1C1=Nc2ncnn2C(c2ccccc2)C1 (stereo unspecified)	GDH-TPI inh 35
COc1cccc(C(=O)O)c1OS(=O)(=O)c1ccc(C)cc1	none (no result: RecA splice inh, Mtb UGM inh, Rv3671c protease, Mtb betalactam)
COc1cccc(N=c2oc3cc(O)ccc3cc2C(=O)NCC2CCCO2)c1 (stereo unspecified)	Mtb FBA inh active (no result: RecA splice inh)
CCOC(=O)c1cc2c(=O)n3ccccc3nc2n(Cc2ccco2)c1=NC(=O)c1ccccc1OCC	Mtb FBA inh 173
Cc1cc(/C=C(\C#N)C(=O)NCc2ccco2)c(C)n1-c1cccnc1	GDH-TPI inh 31
Cc1c(Cl)cccc1NC(=O)C1CC2CCC1C2 (stereo unspecified)	none
CC1(C)CC(=O)C(C=Nc2ccccc2C(=O)O)=C(O)C1	GDH-TPI inh 42
Cc1ccc(C(c2cc(Br)ccc2O)N2CCSCC2)cc1 (stereo unspecified)	none
O=C(N=Nc1c(O)[nH]c2ccccc12)Nc1ccccc1	GDH-TPI inh 31 (no result: RecA splice inh, Mtb UGM inh, Rv3671c protease, Mtb betalactam)
N=C1C(c2nc3ccccc3s2)=C(O)CN1NC(=O)c1ccco1	GDH-TPI inh 47
CNC(=O)/C(C#N)=C/c1c(N2CCN(c3cccc(Cl)c3)CC2)nc2c(C)cccn2c1=O	none
CCCOC(=O)c1cc(-c2ccc(/C=C3/C(=O)N(C)C(=O)C(C#N)=C3C)o2)ccc1Cl	none (no result: RecA splice inh)
N#C/C(=C\c1cccc(NC(=O)c2ccccc2Cl)c1)C(=O)NCCc1ccccc1	RecA splice inh 36
O=C(c1cc2c(ccc3ccccc32)oc1=O)N1CCCC1	Mtb FBA inh 166
COc1cc(C2Nc3ccccc3C(=O)N2c2ccccc2OC)ccc1O (stereo unspecified)	none
Cc1ccc(CNC(=O)C2(S(=O)(=O)c3ccccc3)CC=CC2)cc1	none
Brc1ccc2c(c1)OCCOCCOCCOCCOCCO2	none
CC1CCc2c(sc(NC(=O)c3ccc(N4C(=O)CCC4=O)cc3)c2C(N)=O)C1 (stereo unspecified)	none (no result: RecA splice inh)
Clc1ccc(Cn2c(-c3cccnc3Cl)nc3ccccc32)cc1	none
O=C(NN=Cc1ccc(OC(F)F)cc1)c1ccc(NS(=O)(=O)c2cccs2)cc1	GDH-TPI inh 33 (no result: RecA splice inh)
O=c1cc(-c2ccccc2)nc2cc(-c3ccc(Br)cc3)[nH]n12	none
Cc1cc(S(=O)(=O)Nc2ccc(C(=O)NCC(c3ccco3)N(C)C)cc2)ccc1F (stereo unspecified)	none
CC(=O)NC(CSC(CC(=O)c1ccco1)c1ccc(C)cc1)C(=O)O (stereo unspecified)	GDH-TPI inh 31
COc1cc2cc(C(=O)N3CC(COS(C)(=O)=O)c4ccc(O)cc43)[nH]c2c(OC)c1OC (stereo unspecified)	GDH-TPI inh 39 (no result: RecA splice inh, Mtb UGM inh, Rv3671c protease, Mtb betalactam)
COC(=O)C1=C(N)Oc2cc(C)n(CC3CCCO3)c(=O)c2C1c1ccccc1 (stereo unspecified)	none
CN(CC(=O)Nc1cccc(F)c1)C(=O)c1cc(S(=O)(=O)N(C)C)ccc1N1CCCC1	none
CN(C(=O)CCN1C(=O)/C(=C/c2ccccc2)SC1=S)C1CCS(=O)(=O)C1 (stereo unspecified)	none
COc1ccc(Cn2nnnc2C(c2cc3ccc(OC)cc3[nH]c2=O)N2CCCCCC2)cc1 (stereo unspecified)	GDH-TPI inh 34
C#CCOc1c(/C=C\c2nc(O)c([N+](=O)[O-])c(=O)[nH]2)cc(Br)cc1OC	GDH-TPI inh 49
Cc1ccsc1/C=N/NC(=O)c1ccccn1	GDH-TPI inh 38.5
C=CCOC(=O)c1cc(-c2ccc(/C=C3\C(=O)NC(=O)C(C#N)=C3C)o2)ccc1Cl	GDH-TPI inh 34 (no result: RecA splice inh, Mtb UGM inh, Rv3671c protease, Mtb betalactam)
CC(=NCCO)c1c(O)n(C2CCCCC2)c(=O)[nH]c1=O	none
COC(=O)c1cc(C(=O)c2cc(Cl)ccc2O)coc1=N	none
Cc1ccc(NC(=O)C2CCCN(S(=O)(=O)c3c(C)noc3C)C2)c(Br)c1 (stereo unspecified)	none
Cc1noc(/C=C/c2ccco2)c1S(=O)(=O)N1CCC(C(=O)NCc2ccco2)CC1	GDH-TPI inh 34
C=C(C1=CCN(S(=O)C(C)(C)C)[C@@H]1CCO)c1ccccc1 (stereo partly specified)	none (no result: RecA splice inh, Mtb UGM inh, Rv3671c protease, Mtb betalactam)
Cc1ncc(CO)c(CNc2ccc(-c3nc4ccccc4[nH]3)cc2)c1O	GDH-TPI inh 42 (no result: Rv3671c protease)
COc1ccc(-n2c(-c3ccc(Br)cc3)c[n+]3c2SC(C)C3)cc1 (stereo unspecified)	none
COCCCn1c(=NC(=O)c2ccccc2)c(C#N)cc2c(=O)n3cccc(C)c3nc21	Mtb FBA inh 174.0
